Compound activity as filed in PubChem BioAssay.
ADAM17 inh – ADAM17 inhibition, QFRET primary screen | P78536 | recombinant ADAM17, EDANS/DABCYL FRET peptide cleavage | inhibition, % at 6.95 µM | actives 0.83% (n = 370,000);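 active = inhibition above the mean of compounds lying between control limits plus 3 SD, set per campaign, cut at about 8.5% in these data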;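 note: 0% = DMSO-only wells as the low control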
aDG glyco up – increases alpha dystroglycan glycosylation; AID 624168; actives 0.22% (n = 360,000); activation, % at 10 µM; Pro5-aDG cells, alpha-DG glycosylation AlphaScreen (IIH6); 0% Pro5, 100% B10-LARGE cell signal;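 active = activation of at least 8% versus controls, or a plate z-score of at least 8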;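 note: Pro5 are CHO cells carrying HIG-tagged alpha-DG that lacks glycosylation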
ADAM10 inh – inhibits human ADAM10; inhibition, % at 7 µM; actives 0.62% (n = 370,000); recombinant ADAM10, EDANS/DABCYL FRET peptide cleavage, 3 h;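 active = inhibition above a per-campaign cutoff equal to the mean of compounds falling between control-based bounds plus 3 SD, cut at about 20% in these data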;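 note: 0% = DMSO wells while the 100% control is not disclosed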
Target sequence (O14672 214-748 limits assumed): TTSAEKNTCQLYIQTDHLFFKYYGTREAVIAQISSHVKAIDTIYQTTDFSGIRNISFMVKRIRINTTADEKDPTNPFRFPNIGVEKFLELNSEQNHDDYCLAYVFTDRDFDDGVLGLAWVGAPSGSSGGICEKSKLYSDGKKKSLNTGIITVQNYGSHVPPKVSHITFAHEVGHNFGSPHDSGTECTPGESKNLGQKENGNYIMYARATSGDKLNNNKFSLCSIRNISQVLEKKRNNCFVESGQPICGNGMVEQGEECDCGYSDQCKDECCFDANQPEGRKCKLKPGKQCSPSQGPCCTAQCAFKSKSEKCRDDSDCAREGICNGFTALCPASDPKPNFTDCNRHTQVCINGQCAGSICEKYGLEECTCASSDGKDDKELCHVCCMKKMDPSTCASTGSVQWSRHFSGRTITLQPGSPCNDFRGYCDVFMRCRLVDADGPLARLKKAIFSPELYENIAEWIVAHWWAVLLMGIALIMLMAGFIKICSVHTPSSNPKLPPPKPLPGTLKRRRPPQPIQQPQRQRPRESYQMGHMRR
FAS-TE inh – FAS thioesterase (human) inhibition | P49327 | recombinant FAS-TE, OMFH fluorogenic substrate, fluorescence endpoint | inhibition, % at 15 µM | actives 0.67% (n = 360,000) | AID 602261;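 active = compounds whose normalised, plate-corrected inhibition of enzyme fluorescence in the single-dose primary screen is 50% or more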;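 note: 0% = DMSO with enzyme and 100% = substrate without enzyme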
NR3A LBD binder – modulators (binders) of human NR3A ligand-binding domain | NR3A LBD differential scanning fluorimetry, Tm shift; 0% = protein alone, 100% = glycine-bound protein | Tm shift relative to glycine control, % at 25 µM | actives 2.5% (n = 340,000);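 active = melting temperature shift of at least 10% of the positive control shift, at one fixed dose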
Starred values were filed as active, the others as inactive. Only some compounds are listed: those with a hit (about 4% of all), similar ones and a draw of the others.

For CN(Cc1ccccc1)C(=O)COC(=O)CN1C(=O)c2ccccc2C1=O the results were ADAM17 inh -5.6, aDG glyco up -0.2, ADAM10 inh 2.5, FAS-TE inh -3.3 and NR3A LBD binder 1.8.
`CC(C)(C)NC(=O)NC(=O)COC(=O)Cc1c(Cl)cccc1Cl` gave ADAM17 inh 3.0, aDG glyco up 0.0, ADAM10 inh -4.3, FAS-TE inh 16.7 and NR3A LBD binder -0.2.
COc1ccc(/C=C2\N=C(C(C)(C)C)OC2=O)c(OC)c1 was read as ADAM17 inh 0.1, aDG glyco up -0.1, ADAM10 inh 1.0, FAS-TE inh 15.6 and NR3A LBD binder 0.7.
Screening O=C(Nc1ccc(Cl)c(Cl)c1)c1ccc2c(c1)OCO2 returned ADAM17 inh 0.1, aDG glyco up 0.1, ADAM10 inh 5.7, FAS-TE inh 25.3 and NR3A LBD binder 36.8*.
For O=C(NC(=S)Nc1cccc2c(O)cccc12)c1ccccc1[N+](=O)[O-] the results were ADAM17 inh 1.5, aDG glyco up -0.1, ADAM10 inh 0.1, FAS-TE inh -0.1 and NR3A LBD binder 33.6*.
CCOC(=O)c1cc2c(nc1NC(=S)Nc1ccccc1)CC(C)(C)OC2 was read as ADAM17 inh -1.6, aDG glyco up -0.1, ADAM10 inh -0.5, FAS-TE inh -10.7 and NR3A LBD binder 1.1.
CCOc1ccc(NC(=O)COC(=O)Cc2ccsc2)cc1 was read as ADAM17 inh -3.4, aDG glyco up 0.0, ADAM10 inh -8.8, FAS-TE inh -1.4 and NR3A LBD binder 34.5*.
CSC1=N/C(=C\c2ccccc2F)C(=O)S1 was read as ADAM17 inh 3.1, aDG glyco up 0.6, ADAM10 inh 6.1, FAS-TE inh -6.4 and NR3A LBD binder 15.7*.
O=C(c1ccccc1)N1CCN=C1SCc1ccc([N+](=O)[O-])cc1 was read as ADAM17 inh 2.7, aDG glyco up -0.6, ADAM10 inh 2.2, FAS-TE inh -2.9 and NR3A LBD binder 24.2*.
Screening COc1ccc(CCNCC(=O)Nc2ccc(C(=O)N3CCCCC3)cc2)cc1 returned ADAM17 inh -1.8, aDG glyco up 0.0, ADAM10 inh -5.6, FAS-TE inh -1.7 and NR3A LBD binder 19.7*.
Screening CCc1cccc2c(/C=N/NC(=O)c3cccc(S(=O)(=O)Nc4ccccc4Cl)c3)c[nH]c12 returned ADAM17 inh 3.0, aDG glyco up 0.1, ADAM10 inh 5.1, FAS-TE inh 11.9 and NR3A LBD binder 27.4*.
`Cc1ccc(S(=O)(=O)N2CCN(C(=O)C3=COCCO3)CC2)cc1C` gave ADAM17 inh -8.6, aDG glyco up 0.3, ADAM10 inh 5.7, FAS-TE inh -1.5 and NR3A LBD binder -0.8.
`O=C(O)c1cccc(S(=O)(=O)N2CCN(Cc3ccc4c(c3)OCO4)CC2)c1` gave ADAM17 inh -3.8, aDG glyco up -0.1, ADAM10 inh -6.9, FAS-TE inh -3.7 and NR3A LBD binder -1.9.
`COc1cccc(CNC(=O)C2CCN(S(=O)(=O)N3CCCCC3)CC2)c1` gave ADAM17 inh -2.2, aDG glyco up -0.1, ADAM10 inh 8.1, FAS-TE inh -3.7 and NR3A LBD binder 12.7*.
`Nc1nnc(CC(=O)N/N=C/c2cccc([N+](=O)[O-])c2)s1` gave ADAM17 inh -3.5, aDG glyco up 0.4, ADAM10 inh 3.7, FAS-TE inh 5.0 and NR3A LBD binder -0.5.
Screening O=C(CSc1nnc(Nc2ccccc2)s1)Nc1cccc(S(=O)(=O)N2CCCCC2)c1 returned ADAM17 inh 5.5, aDG glyco up 0.3, ADAM10 inh 3.0, FAS-TE inh 12.2 and NR3A LBD binder 16.4*.
CCn1c(/N=C/c2ccccc2NS(=O)(=O)c2ccc(C)cc2)nc2ccccc21 was read as aDG glyco up 1.4, FAS-TE inh -2.4 and NR3A LBD binder 12.6*.
For O=c1cc(CSc2nc3ccccc3c(=O)[nH]2)c2ccc(O)cc2o1 the results were ADAM17 inh -26.3, aDG glyco up 1.7, ADAM10 inh -103.7, FAS-TE inh -2.1 and NR3A LBD binder 29.4*.
For Cc1ccc2cccc(OCC(=O)NCCC3=CCCCC3)c2n1 the results were aDG glyco up -0.2, FAS-TE inh 3.0 and NR3A LBD binder 0.5.
Screening CC(=O)NC(CC(=O)c1ccc([N+](=O)[O-])cc1)C(Cl)(Cl)Cl (configuration not stated) returned ADAM17 inh -2.7, aDG glyco up 0.0, ADAM10 inh 2.9, FAS-TE inh 0.1 and NR3A LBD binder -3.5.
CCCc1c(NC(=O)Nc2ccc(F)cc2)cnn1-c1ccc(Cl)cc1 was read as ADAM17 inh 2.0, aDG glyco up 0.1, ADAM10 inh 9.4, FAS-TE inh 16.7 and NR3A LBD binder 2.2.
For CCc1ccc2[nH]c3nc(SCCN4CCOCC4)nnc3c2c1 the results were ADAM17 inh -4.0, aDG glyco up -0.1, ADAM10 inh 4.7, FAS-TE inh -0.4 and NR3A LBD binder 0.2.
`O=C(O)c1cc(S(=O)(=O)N(Cc2ccccc2)c2ccc(Cl)cc2)ccc1Cl` gave ADAM17 inh -0.3, aDG glyco up 0.0, ADAM10 inh 7.0, FAS-TE inh 0.8 and NR3A LBD binder 39.1*.
CCOc1ccc(C(=O)NC(=S)Nc2ccc(NC(=O)c3ccco3)cc2)cc1[N+](=O)[O-] was read as ADAM17 inh 0.1, aDG glyco up -0.2, ADAM10 inh 5.0, FAS-TE inh -12.2 and NR3A LBD binder 41.2*.
For COc1ccc(CCN=Cc2c(C)[nH]n(-c3ccc([N+](=O)[O-])cc3)c2=O)cc1OC the results were ADAM17 inh -2.0, aDG glyco up -0.1, ADAM10 inh -2.9, FAS-TE inh -7.4 and NR3A LBD binder -3.4.
Screening COc1ccc(NC(=O)c2cc3ccccc3o2)cc1OC returned ADAM17 inh -0.8, aDG glyco up 0.0, ADAM10 inh -0.8, FAS-TE inh 0.8 and NR3A LBD binder 26.2*.
O=C(/C=C/c1ccccc1)c1c[nH]c2ccccc12 was read as ADAM17 inh -4.3, aDG glyco up 0.3, ADAM10 inh 0.5, FAS-TE inh -2.7 and NR3A LBD binder 24.8*.
`Cc1ccsc1/C=N/NC(=O)c1nnn(-c2nonc2N)c1CSc1ccccc1` gave ADAM17 inh -6.1, aDG glyco up -0.4, ADAM10 inh -5.1, FAS-TE inh -4.1 and NR3A LBD binder 35.6*.
For CCC(=O)N1CCc2cc(Br)cc(S(=O)(=O)CC(=O)OC)c21 the results were aDG glyco up -0.3, FAS-TE inh -7.4 and NR3A LBD binder 14.0*.
Screening O=C(N/N=C/c1cnc(N2CCOCC2)s1)c1ccccc1 returned ADAM17 inh -6.4, aDG glyco up -0.1, ADAM10 inh -25.2, FAS-TE inh -5.7 and NR3A LBD binder -2.0.
